Data on ten compounds can be found in ChEMBL document CHEMBL3988442, “University of Dundee, Small-Polar-MMV Screening Library” (2021).

For some assays here: Measured potencies and affinities stand elsewhere.

Holding throughout (set-up): scale not given: direction of the effect not stated beside the values
Test [1] concerns the target Protein translocase subunit SecA (Escherichia coli (strain K12)) (UniProt P10408). Description: Assay to Identify E. coli SecA ATPase Inhibitors. The test is classed as functional. The conditions noted are these: 30 µM.
Test [2] concerns the target T1, Ubiquitin-activating enzyme e1, putative (Leishmania donovani (strain BPK282A1)) (UniProt E9BSI1).
T1 sequence (whole entry): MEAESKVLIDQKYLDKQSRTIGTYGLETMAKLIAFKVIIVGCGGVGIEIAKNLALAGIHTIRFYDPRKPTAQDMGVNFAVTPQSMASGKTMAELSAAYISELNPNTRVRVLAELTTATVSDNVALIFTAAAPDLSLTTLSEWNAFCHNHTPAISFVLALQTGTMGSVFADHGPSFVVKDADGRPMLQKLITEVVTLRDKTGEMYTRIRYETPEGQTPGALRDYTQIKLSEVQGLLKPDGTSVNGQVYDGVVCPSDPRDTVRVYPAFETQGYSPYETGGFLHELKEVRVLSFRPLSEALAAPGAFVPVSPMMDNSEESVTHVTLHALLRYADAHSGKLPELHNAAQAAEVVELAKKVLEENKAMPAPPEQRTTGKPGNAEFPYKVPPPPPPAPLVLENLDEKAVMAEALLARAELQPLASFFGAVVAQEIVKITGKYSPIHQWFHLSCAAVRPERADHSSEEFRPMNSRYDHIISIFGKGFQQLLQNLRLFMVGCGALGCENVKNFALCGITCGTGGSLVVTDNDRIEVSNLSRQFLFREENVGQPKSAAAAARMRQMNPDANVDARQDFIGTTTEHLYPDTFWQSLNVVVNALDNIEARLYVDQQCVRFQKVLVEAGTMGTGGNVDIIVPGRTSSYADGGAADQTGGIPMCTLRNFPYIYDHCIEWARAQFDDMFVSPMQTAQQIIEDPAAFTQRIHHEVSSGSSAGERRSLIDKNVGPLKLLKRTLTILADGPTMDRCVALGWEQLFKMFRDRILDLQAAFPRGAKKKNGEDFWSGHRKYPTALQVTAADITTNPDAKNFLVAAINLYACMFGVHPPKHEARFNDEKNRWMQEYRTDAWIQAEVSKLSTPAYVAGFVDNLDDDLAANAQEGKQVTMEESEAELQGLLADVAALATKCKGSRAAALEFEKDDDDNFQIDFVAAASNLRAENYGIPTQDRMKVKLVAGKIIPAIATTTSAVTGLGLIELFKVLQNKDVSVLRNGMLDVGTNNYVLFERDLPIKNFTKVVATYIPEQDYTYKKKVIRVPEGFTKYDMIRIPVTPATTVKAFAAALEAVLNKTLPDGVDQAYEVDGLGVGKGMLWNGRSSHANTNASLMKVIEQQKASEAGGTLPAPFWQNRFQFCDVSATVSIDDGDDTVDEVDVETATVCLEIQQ
Description: Leishmania donovani Ubiquitin Activating Enzyme (LdE1). The test is classed as functional. The conditions noted are these: 30 µM.

The target of test [3] is AMP-activated protein kinase, AMPK (Homo sapiens) (UniProt P54646+O43741+P54619+Q9UGJ0+Q9Y478+Q13131+Q9UGI9). Description: AMP-dependent Kinase enzyme assay. An in vitro enzyme assay that detects ADP turnover that is directly proportional to AMPK activity. This uses naive AMPK that is activated during the assay with MK-8722. The test is classed as functional. The note with it: 30 µM.

Test [4] concerns the target Sialic acid-binding Ig-like lectin 9 (Homo sapiens) (UniProt Q9Y336). Description: Hs-Siglec9 ALPHAscreen SOP 20170721. The note with it: 10 µM. In general terms: In Alpha technology, singlet oxygen from a donor bead excites a nearby acceptor bead.
In the next test the test system is Trypanosoma cruzi. Kind of test: Trypanosoma cruzi phosphomannomutase and mannose-1-phosphate guanylyltransferase assay. The note with it: 10 µM. Format: functional.
Test [5] addresses T2, Arginase-2, mitochondrial (Homo sapiens) (UniProt P78540).
T2 sequence (whole entry): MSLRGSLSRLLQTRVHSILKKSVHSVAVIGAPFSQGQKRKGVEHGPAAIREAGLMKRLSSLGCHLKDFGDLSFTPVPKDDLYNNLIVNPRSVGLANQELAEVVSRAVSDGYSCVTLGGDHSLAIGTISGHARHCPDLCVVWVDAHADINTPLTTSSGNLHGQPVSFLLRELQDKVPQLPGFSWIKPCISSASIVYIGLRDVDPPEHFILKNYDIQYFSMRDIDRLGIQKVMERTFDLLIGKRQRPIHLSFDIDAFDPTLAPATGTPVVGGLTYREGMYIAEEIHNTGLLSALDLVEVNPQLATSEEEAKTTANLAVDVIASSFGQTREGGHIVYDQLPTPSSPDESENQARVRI
Kind of test: in vitro enzyme assay to detect the production of urea directly proportional to the activity of Arginase II. Also: in the data most compounds retested in dose-response had high values. The test is classed as functional. The conditions noted are these: 33.3 µM.

For test [6], the target named is T3, Proteasome subunit beta (Trypanosoma cruzi) (UniProt O96673).
T3 sequence (whole entry): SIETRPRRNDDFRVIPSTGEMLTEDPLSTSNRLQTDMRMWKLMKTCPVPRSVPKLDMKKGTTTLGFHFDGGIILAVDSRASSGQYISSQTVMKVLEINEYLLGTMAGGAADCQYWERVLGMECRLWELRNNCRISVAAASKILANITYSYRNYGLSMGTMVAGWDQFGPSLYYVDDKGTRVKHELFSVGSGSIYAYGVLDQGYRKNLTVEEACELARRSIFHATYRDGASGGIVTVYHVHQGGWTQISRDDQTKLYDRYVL
Description: Trypanosoma cruzi proteasome chymotrypsin-like activity (TcProtChymo) assay. Also: in the data most compounds retested in dose-response had high values. The conditions noted are these: 9.37 µM. Format: functional.

The species named for another test is Homo sapiens. Description: To identify inhibition of the IFN signalling (Jak-Stat) pathway via expression of an eGFP reporter gene under the control of an IFN-stimulated response element (ISRE) containing MxA promoter. Format: functional. The note with it: 30 µM. In general terms: A reporter such as luciferase makes a cellular process visible.
Test [7] deals with T4, Tyrosyl-tRNA synthetase, putative (Trypanosoma cruzi (strain CL Brener)) (UniProt Q4DSP6).
T4 sequence (whole entry): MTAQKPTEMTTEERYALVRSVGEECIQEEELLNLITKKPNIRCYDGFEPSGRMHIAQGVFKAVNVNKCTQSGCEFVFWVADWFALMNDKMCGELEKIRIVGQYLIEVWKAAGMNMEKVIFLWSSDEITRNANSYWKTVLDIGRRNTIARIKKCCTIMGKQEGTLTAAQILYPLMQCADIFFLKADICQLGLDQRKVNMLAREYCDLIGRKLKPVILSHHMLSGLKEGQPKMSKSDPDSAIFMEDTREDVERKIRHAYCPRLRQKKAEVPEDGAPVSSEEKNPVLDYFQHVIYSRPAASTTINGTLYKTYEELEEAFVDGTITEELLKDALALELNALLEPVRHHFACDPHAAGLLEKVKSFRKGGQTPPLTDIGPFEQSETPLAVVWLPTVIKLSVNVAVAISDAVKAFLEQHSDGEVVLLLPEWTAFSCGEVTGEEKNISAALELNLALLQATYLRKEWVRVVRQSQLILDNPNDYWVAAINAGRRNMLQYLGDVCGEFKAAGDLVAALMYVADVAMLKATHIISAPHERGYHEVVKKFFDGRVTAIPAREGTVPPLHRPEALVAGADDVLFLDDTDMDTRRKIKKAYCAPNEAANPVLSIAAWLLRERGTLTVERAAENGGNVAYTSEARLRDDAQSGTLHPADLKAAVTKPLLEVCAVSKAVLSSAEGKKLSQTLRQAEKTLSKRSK
Description: Trypanosoma cruzi tyrosyl tRNA synthetase (TcYRS) _High Tyrosine SOP. Also: in the data most compounds retested in dose-response had high values. Format: functional. The note with it: 30 µM.

In test [8] the target is T4, Tyrosyl-tRNA synthetase, putative (Trypanosoma cruzi (strain CL Brener)). Kind of test: Trypanosoma cruzi tyrosyl tRNA synthetase (TcYRS) SOP. The conditions noted are these: 30 µM. Format: functional.
Test [9] concerns the target Chromo domain-containing protein 1 (Saccharomyces cerevisiae (strain ATCC 204508 / S288c) (Baker's yeast)) (UniProt P32657). Kind of test: ScCHD-1 Enzyme Inhibition Assay. Also: in the data most compounds retested in dose-response had high values. The conditions noted are these: 30 µM. The test is classed as functional.

Sialic acid-binding Ig-like lectin 9 (Homo sapiens), sequence (Q9Y336 whole entry): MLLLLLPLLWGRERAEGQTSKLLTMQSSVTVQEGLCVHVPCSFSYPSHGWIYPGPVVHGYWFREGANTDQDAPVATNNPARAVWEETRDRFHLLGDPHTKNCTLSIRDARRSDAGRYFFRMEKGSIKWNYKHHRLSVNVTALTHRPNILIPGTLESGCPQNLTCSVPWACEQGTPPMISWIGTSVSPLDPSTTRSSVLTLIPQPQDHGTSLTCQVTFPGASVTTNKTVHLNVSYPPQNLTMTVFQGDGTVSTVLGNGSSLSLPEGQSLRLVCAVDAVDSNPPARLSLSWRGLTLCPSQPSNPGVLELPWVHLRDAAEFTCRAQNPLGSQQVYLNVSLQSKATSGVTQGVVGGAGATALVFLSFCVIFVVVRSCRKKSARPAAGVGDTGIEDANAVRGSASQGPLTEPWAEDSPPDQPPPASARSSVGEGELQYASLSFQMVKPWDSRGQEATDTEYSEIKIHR
Chromo domain-containing protein 1 (Saccharomyces cerevisiae (strain ATCC 204508 / S288c) (Baker's yeast)), sequence (P32657 whole entry, the tested form may be a part): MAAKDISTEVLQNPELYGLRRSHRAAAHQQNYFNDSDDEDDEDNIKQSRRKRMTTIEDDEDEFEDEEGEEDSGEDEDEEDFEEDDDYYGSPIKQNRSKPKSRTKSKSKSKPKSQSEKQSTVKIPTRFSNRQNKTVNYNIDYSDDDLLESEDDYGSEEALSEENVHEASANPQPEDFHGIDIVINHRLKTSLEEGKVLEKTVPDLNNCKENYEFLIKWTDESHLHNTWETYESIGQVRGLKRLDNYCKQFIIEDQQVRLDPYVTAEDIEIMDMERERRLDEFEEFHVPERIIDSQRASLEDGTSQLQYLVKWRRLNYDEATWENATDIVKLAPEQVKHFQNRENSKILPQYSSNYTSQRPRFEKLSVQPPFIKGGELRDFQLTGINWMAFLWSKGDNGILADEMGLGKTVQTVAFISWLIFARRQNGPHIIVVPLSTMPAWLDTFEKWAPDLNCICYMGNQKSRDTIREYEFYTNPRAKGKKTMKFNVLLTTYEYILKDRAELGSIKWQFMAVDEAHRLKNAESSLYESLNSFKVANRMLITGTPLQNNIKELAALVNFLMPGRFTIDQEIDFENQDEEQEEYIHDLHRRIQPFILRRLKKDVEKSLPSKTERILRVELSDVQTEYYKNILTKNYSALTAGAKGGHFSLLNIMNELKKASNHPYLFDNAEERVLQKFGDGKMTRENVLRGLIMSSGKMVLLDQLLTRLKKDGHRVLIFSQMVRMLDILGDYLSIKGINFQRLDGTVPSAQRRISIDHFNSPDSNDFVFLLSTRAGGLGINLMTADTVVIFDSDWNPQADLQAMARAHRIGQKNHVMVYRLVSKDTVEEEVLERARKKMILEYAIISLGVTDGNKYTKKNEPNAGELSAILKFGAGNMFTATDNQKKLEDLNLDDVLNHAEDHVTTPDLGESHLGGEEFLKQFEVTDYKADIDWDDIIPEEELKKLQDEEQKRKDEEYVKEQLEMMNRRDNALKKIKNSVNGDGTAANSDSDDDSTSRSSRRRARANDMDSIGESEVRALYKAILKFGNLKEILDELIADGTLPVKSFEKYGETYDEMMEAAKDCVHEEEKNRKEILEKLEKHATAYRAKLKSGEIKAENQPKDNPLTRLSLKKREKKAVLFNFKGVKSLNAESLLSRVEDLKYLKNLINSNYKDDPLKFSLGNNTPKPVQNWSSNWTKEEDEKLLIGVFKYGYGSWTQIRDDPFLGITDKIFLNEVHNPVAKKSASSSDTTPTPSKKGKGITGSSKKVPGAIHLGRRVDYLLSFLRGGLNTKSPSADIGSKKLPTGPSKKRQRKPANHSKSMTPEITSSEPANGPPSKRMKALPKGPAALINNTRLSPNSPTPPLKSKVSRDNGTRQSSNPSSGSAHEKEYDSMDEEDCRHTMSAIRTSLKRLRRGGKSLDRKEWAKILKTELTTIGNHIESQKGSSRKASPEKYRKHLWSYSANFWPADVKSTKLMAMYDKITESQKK
Protein translocase subunit SecA (Escherichia coli (strain K12)), sequence (P10408 whole entry): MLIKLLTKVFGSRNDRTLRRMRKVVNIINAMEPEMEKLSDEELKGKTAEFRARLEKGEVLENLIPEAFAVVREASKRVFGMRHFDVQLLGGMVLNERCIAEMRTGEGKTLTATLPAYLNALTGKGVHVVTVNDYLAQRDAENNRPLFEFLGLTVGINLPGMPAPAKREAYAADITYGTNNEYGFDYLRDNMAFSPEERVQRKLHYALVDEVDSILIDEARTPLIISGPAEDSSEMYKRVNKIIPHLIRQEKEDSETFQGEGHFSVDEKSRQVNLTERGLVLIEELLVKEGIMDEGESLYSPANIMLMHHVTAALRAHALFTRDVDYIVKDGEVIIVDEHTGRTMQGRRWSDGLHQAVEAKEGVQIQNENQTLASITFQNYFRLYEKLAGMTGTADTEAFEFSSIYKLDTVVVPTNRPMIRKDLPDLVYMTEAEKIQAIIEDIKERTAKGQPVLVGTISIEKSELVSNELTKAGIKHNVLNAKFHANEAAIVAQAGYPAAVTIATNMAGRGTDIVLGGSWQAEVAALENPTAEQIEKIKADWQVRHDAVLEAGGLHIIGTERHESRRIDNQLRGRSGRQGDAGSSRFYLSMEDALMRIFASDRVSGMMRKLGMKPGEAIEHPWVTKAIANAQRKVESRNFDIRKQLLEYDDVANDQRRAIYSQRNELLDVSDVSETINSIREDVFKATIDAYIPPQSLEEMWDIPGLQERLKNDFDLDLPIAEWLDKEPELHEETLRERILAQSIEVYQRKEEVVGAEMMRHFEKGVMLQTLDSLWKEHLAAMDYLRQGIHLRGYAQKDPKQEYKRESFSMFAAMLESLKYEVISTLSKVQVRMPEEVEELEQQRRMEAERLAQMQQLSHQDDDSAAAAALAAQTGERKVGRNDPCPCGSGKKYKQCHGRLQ

On to `Cc1ccc(C2CCCN2Cc2nc3c(cnn3C)c(=O)[nH]2)cc1C` (stereo not given), for which the Percent Effect in [1] is -4.42%; in [2] it was 27.9%; in [3] it was -6.55%; in [4], -1.46%; with Trypanosoma cruzi, 5.19%; in [5], -1.52%. For the same compound, the Percent Effect in test [6] was 13.8%; in the test listed under Homo sapiens, 4.19%; in test [7], 7.39%; in test [8], 24.1%; in test [9] it was -5.15%.

As to `Cc1nc(C2CCCN(C(=O)c3cc(Cl)c[nH]3)C2)no1` (stereo not given), the Percent Effect in [1] was -5.67%; in [2], 12.7%; in [3] it was -0.617%; in [4], 10.9%; in the test on Trypanosoma cruzi, 3.87%; in [5], -6.46%. Moreover, the Percent Effect is 1.88% in test [6]; -5.6% in the test filed under Homo sapiens; 5.42% in test [7]; 13.9% in [8]; -7.78% in [9].

Consider `O=C(c1cnc(-c2cccs2)s1)N1CCCN2CCCC2C1` (stereo not given), for which the Percent Effect was -2% in test [1]; 5.41% in [2]; -8.71% in [3]; -6.92% in test [4]; -2.36% in the test on Trypanosoma cruzi; -16% in test [5]. Also, the Percent Effect in test [6] is 12.6%; in the test listed under Homo sapiens it was -1.67%; in [7] it was 4.43%; in test [8], 23.5%; in [9], -7.67%.

On to `Nc1cc2c(nn1)CCN(C(=O)CC1CCCC1)C2`, for which the Percent Effect in test [1] is -3.9%; in test [2] it was 10.1%; in test [3] it was -4.63%; in [4], 16.5%; in the test with Trypanosoma cruzi it was -3.12%; in test [5], -0.38%. Further, the Percent Effect was -0.246% in test [6]; -1.92% in the test filed under Homo sapiens; 7.39% in test [7]; 13.9% in [8]; -5.84% in test [9].

As for `CC(C)CCc1noc(CN2CCCN(C(=O)c3ccco3)CC2)n1`, the Percent Effect in test [1] was -5.45%; in [2], -8.22%; in test [3], -0.00644%; in test [4], 4.33%; with Trypanosoma cruzi, 2.38%; in test [5], -11.2%. Besides, the Percent Effect in test [6] is 3.68%; in the test filed under Homo sapiens, 7.02%; in test [7], 3.12%; in [8], 3.7%; in test [9] it was -3.57%.

As to `COC(=O)N1CCCN(C(=O)NCc2ccc(Cl)s2)CC1`, the Percent Effect in test [1] was -1.83%; in test [2] it was 16.5%; in [3], 4.69%; in [4], -2.7%; in the test on Trypanosoma cruzi it was 0.308%; in [5] it was -4.09%. Also, the Percent Effect is 12.9% in [6]; 19.3% in the test filed under Homo sapiens; 7.29% in [7]; 15.2% in test [8]; -27.7% in test [9].

Turning to `Cc1cnn(CC2CN(c3ncnc4ccsc34)CCO2)c1` (stereo not given), the Percent Effect in test [1] is -2.74%; in test [2], 2.7%; in test [3], 4.84%; in test [4], -10%; in the test with Trypanosoma cruzi it was 6.05%; in [5], -2.5%. The Percent Effect is 19.7% in test [6]; 75.7% in the test filed under Homo sapiens; 11.9% in test [7]; 15.8% in [8]; -0.587% in [9].

As for `CC(C)n1cnc2c1C(C(=O)NCCC#N)N(Cc1ccccc1)CC2` (stereo not given), the Percent Effect in test [1] was -5.9%; in [2], 16%; in test [3] it was -5.79%; in [4] it was 0.457%; with Trypanosoma cruzi, 4.44%; in test [5], -40%. Also, the Percent Effect is 14% in test [6]; -0.451% in the test filed under Homo sapiens; 2.08% in test [7]; 15% in test [8]; -7.21% in test [9].

As for `COc1ncccc1CNC(=O)NC1CCOc2ccccc21` (stereo not given), the Percent Effect in [1] was -3.57%; in [2], 5.41%; in [3], -0.164%; in test [4], 13.2%; with Trypanosoma cruzi, 5.48%; in [5], 0.185%. Also, the Percent Effect was -4.85% in test [6]; 10.6% in the test listed under Homo sapiens; 0% in test [7]; 13.4% in test [8]; -3.69% in test [9].

In the case of `CCc1ccc(CNC(=O)NC(C)CN2CCOCC2)s1` (stereo not given), the Percent Effect in test [1] was -1.82%; in test [2], 18.4%; in test [3], -5.99%; in test [4], -6.5%; with Trypanosoma cruzi, 1.46%; in test [5] it was 1.18%. The Percent Effect in test [6] is 9.49%; in the test listed under Homo sapiens, 5.21%; in test [7], -12.8%; in test [8] it was 15.6%; in test [9] it was 8.4%.
